# EWS-Fli block – blocks EWS/Fli oncoprotein-driven transcription; A673 NR0B1-luciferase reporter, viability-normalised; AID 651661; inhibition, % at 12.6 µM; 0.67% of 350,000 active;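 active = mean inhibition of at least 50% after viability correction, with every replicate also passing that limit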;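 note: firefly luciferase signal divided by Alamar Blue viability fluorescence both relative to DMSO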
# HIV Env fusion – inhibitors of HIV Env-mediated cell fusion. HeLa-JRFL Env/CEM21 cell fusion, luciferase. inhibition, % at 12.3 µM. 1.1% of 360,000 active;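 active = mean replicate inhibition score of at least 50 and every replicate individually at or above 50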;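 note: 0% = plate neutral controls and 100% = maraviroc near 300 nM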
# F508del corr – CFTR F508del correction in bronchial cells; CFBE cells, YFP halide quenching; stimulated with forskolin plus potentiator P3; % fluorescence drop versus neutral controls; activity (quench increase), % at 7.58 µM; 0.36% of 350,000 active;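 active = mean added fluorescence quench of at least 8% versus neutral control, with both replicates also reaching 8%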;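 note: cells transiently co-express mutant CFTR-F508del with the halide-sensitive YFP; corrector assay measuring rescue of mutant channel to the surface after 24 h compound exposure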
# PAX8 inh HTS – PAX8 transcriptional activity inhibition; inhibition, % at 12.6 µM; AID 652154; RMG-I TPO-luciferase reporter, SteadyGlo, 24 h; 1.2% of 360,000 active;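 active = mean replicate inhibition at least 60% with every replicate also reaching 60%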;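 note: luciferase light reporting Pax8 driven TPO promoter activity; plate controls were median of neutral control wells for no effect and mitoxantrone controls for full effect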
# FXN GAA850 act – activators of GAA850 frataxin (FXN) promoter; AID 540364; 0.56% of 360,000 active; HEK293 lucGAA850 FXN promoter luciferase reporter, 24 h; percent of 10 µM SAHA response; activation, % at 6 µM;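 active = activation above the average of all compounds screened plus 3 SD, cutoff fixed separately per campaign, cut at about 7.5% in these data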;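 note: 0% = DMSO wells and 100% = 10 µM SAHA wells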
# The depositor's hits bear a star; x = not tested or not shown; [ ] = another dose, or the depositor's remark. This is a sample that favours compounds with a hit; in the whole collection about 2.5% have one here.
SMILES,EWS-Fli block,HIV Env fusion,F508del corr,PAX8 inh HTS,FXN GAA850 act
COc1ccc(N2CCN(C(=O)c3cc4c(-c5cccc(OC)c5)nn(C)c4s3)CC2)cc1,x,15,x,18,-1
C[C@@H]1CN([C@H](C)CO)C(=O)c2cc(NC(=O)Nc3ccc(C(F)(F)F)cc3)ccc2O[C@@H](C)CCCCO[C@H]1CN(C)C(=O)Nc1ccc(C(F)(F)F)cc1,3,115*[16.7 µM],1,96*,x
COCCOC(=O)N1C(=O)[C@@]2(c3ccccc31)[C@H](C(=O)N1CCN(c3ncccn3)CC1)[C@H]1C(=O)O[C@H](c3ccccc3)[C@H](c3ccccc3)N1[C@@H]2c1ccccc1OCCO,9,7[16.7 µM],0,15,x
Cc1ccc(S(=O)(=O)NNC(=O)c2sc3nc(C)cc(C)c3c2-n2cccc2)cc1,x,-55,x,10,-4
C[C@@H]1CN([C@H](C)CO)C(=O)c2cc(-c3ccccc3)cnc2O[C@@H]1CN(C)C(=O)Cc1ccccn1,-11,-2[16.7 µM],0,x,x
Cc1ccc(S(=O)(=O)N2CCN(C(=O)COC(=O)/C=C/c3ccc(C(F)(F)F)cc3)CC2)c(C)c1,0,8,-1,-1,0
COc1ccccc1/C=C/C1(C(=O)NC2CCCC2)CC(=O)N1c1ccc(F)cc1 (stereo not drawn),x,131*,x,x,-7
COc1ccc(-c2nc3c(C(=O)NCCN(C)C)cccc3c3ccccc23)cc1,4,3,11*,-3,-1
C[C@H]1CCCCO[C@H](CN(C)S(=O)(=O)c2ccc(Cl)cc2)[C@@H](C)CN([C@@H](C)CO)C(=O)c2cc(NC(=O)Nc3ccccc3)ccc2O1,0,-3[16.7 µM],-3,32,x
O=C(Cc1ccccn1)NCC[C@@H]1CC[C@@H](NC(=O)Nc2ccc(C(F)(F)F)cc2)[C@@H](CO)O1,-14,1[16.7 µM],8,69*,x
O=C(Cc1ccccn1)NCC[C@H]1CC[C@@H](NC(=O)Nc2ccc(F)cc2)[C@H](CO)O1,-4,-14[16.7 µM],2,-1,x
CC(/C=N/NC(=O)c1cc(-c2ccccc2)nc2ccccc12)=C\c1ccco1,x,-118,x,41,0
COc1ccccc1OCC(=O)c1[nH]c(C)c(C(C)=O)c1C,x,74*,x,x,-1
C[C@@H]1CCCCO[C@H](CN(C)Cc2ccc(Cl)c(Cl)c2)[C@@H](C)CN([C@@H](C)CO)C(=O)c2cc(NS(=O)(=O)c3ccc(Cl)cc3)ccc2O1,1,x,12*,80*,x
CN(Cc1ccccc1)c1nc(-c2ccc([N+](=O)[O-])cc2)nc2ccccc12,x,x,x,x,4
COc1cccc(C#Cc2ccc([C@@H]3[C@@H](CO)N(C(=O)C4CCC4)[C@H]3C#N)cc2)c1,3,-47[16.7 µM],3,70*,x
CC(NC(=O)c1ccc([N+](=O)[O-])o1)C12CC3CC(CC(C3)C1)C2 (stereo not drawn),18,-19,-2,66*,2
CO[C@H]1CN(C)C(=O)c2ccc(NC(=O)c3ccc(-c4ccccc4)cc3)cc2OC[C@H](C)NC[C@@H]1C,x,x,-11,50,x
CCC(=O)NC(c1ccc(C)cc1)c1ccc2cccnc2c1O (stereo not drawn),32,-23,11*,92*,-9
CCSC1=C(C#N)C(c2ccc(Cl)cc2)C2=C(CCCC2=O)N1 (stereo not drawn),x,58*,x,x,0
C[C@@H]1CCCCO[C@H](CN(C)C(=O)Nc2ccc(C(F)(F)F)cc2)[C@H](C)CN([C@@H](C)CO)C(=O)c2cc(NC(=O)Nc3ccccc3)ccc2O1,-10,30[16.7 µM],0,3,x
Cc1c(C(=O)NCCc2ccccc2)oc2ccccc12,5,-138,2,-160,4
CC1(C(=O)NCc2cccs2)Cc2c(-c3cccc(C(F)(F)F)c3)ccnc2O1 (stereo not drawn),55*,-129,7,37,-5
COc1cccc(NC(=O)C[C@H]2CC[C@@H]3[C@@H](COc4ccc(NC(C)=O)cc4C(=O)N3C)O2)c1,5,-17[16.7 µM],-5,-7,x
O=C(CN(Cc1ccccc1)S(=O)(=O)c1cccc(C(F)(F)F)c1)NC1CCCCC1,x,63*,x,2,-1
SMILES,EWS-Fli block,HIV Env fusion,F508del corr,PAX8 inh HTS,FXN GAA850 act
O=C(C[C@H]1C[C@H]2c3cc(NC(=O)C4CCC4)ccc3O[C@H]2[C@H](CO)O1)NCc1ccc2c(c1)OCO2,-4,81*[16.7 µM],-2,10,x
C[C@@H]1CCCCO[C@H](CN(C)S(=O)(=O)c2ccccc2)[C@H](C)CN([C@H](C)CO)C(=O)c2cc(NC(=O)Nc3ccc(C(F)(F)F)cc3)ccc2O1,4,20[16.7 µM],3,52,x
O=C(Nc1cccc(F)c1)N1CCCCN2[C@@H](CO)[C@@H](c3ccc(C#Cc4ccccc4)cc3)[C@@H]2C1,76*,x,-11,116*,x
O=C(C[C@H]1CC[C@@H]2[C@H](COC[C@@H](O)CN2S(=O)(=O)c2ccc(Cl)cc2)O1)NCc1ccc(Cl)c(Cl)c1,4,x,3,25,x
CCC(=O)N[C@@H]1CC[C@H](CCNC(=O)Nc2ccc(F)cc2)O[C@H]1CO,1,-4[16.7 µM],-5,-13,x
O=C1/C(=C/c2ccccc2)SC(=S)N1CC(=O)N1CCCCC1c1cccnc1 (stereo not drawn),x,7,-4,90*,-1
CCCC#Cc1ccc2c(c1)O[C@@H](CN(C)C(=O)Nc1ccc(OC)cc1)[C@H](C)CN([C@H](C)CO)S2(=O)=O,9,-13[16.7 µM],3,x,x
COc1nc(Nc2nc3ccccc3c(=O)[nH]2)nc2ccc(C)cc12,35,103*,-10,76*,1
Cc1c(C2Nc3ccccc3C2C)[nH]c2ccccc12 (stereo not drawn),-45,-121,10*,15,x
O=C(CCNS(=O)(=O)c1ccccc1)N1CCCCCC1,x,-8,0,-51,3
COc1ccc2c3c(n(C)c2c1)[C@H](CO)N(C(=O)Cc1ccccn1)CC31CCN(Cc2ccccn2)CC1,5,x,1,-11,x
O=C1CNC[C@@H]2[C@@H](c3ccc(-c4ccccc4F)cc3)[C@@H](CO)N12,-9,x,-1,x,x
CN(CC(=O)Nc1ccc(Cl)c(C(F)(F)F)c1)C(=O)CCN1C(=O)C2CCCCC2C1=O (stereo not drawn),2,16,10*,7,1
C[C@@H]1CN([C@@H](C)CO)C(=O)c2cc(NC(=O)c3ccncc3)ccc2O[C@@H](C)CCCCO[C@@H]1CN(C)Cc1ccc(C(F)(F)F)cc1,18,-3[16.7 µM],-2,23,x
C[C@@H]1CCCCO[C@@H](CN(C)S(=O)(=O)c2ccc(F)cc2)[C@H](C)CN([C@H](C)CO)C(=O)c2cc(NC(=O)Nc3ccc(C(F)(F)F)cc3)ccc2O1,10,68*[16.7 µM],5,73*,x
COC(=O)C(CC#Cc1ccc2c(c1)[C@]1(C(=O)N2)[C@H](c2ccc(OCCO)cc2)N2[C@H](c3ccccc3)[C@H](c3ccccc3)OC(=O)[C@H]2[C@@H]1C(=O)N1CCc2cc(OC)c(OC)cc2C1)C(=O)OC,30,8[16.7 µM],-3,-6,x
O=C(CCc1ccc(S(=O)(=O)N2CCOCC2)cc1)Nc1nc(COc2ccccc2)cs1,x,80*,x,x,-3
Cc1ccc(CNC(=O)c2ccc3nc4[nH]c5ccccc5c4nc3c2)cc1,x,-52,x,2,x
CCCC#Cc1ccc([C@H]2[C@H]3CN(S(=O)(=O)Cc4ccccc4)CCCCN3[C@H]2CO)cc1,-6,x,2,106*,x
CCOC(=O)c1sc2nc(Cc3ccc(Cl)cc3)[nH]c(=S)c2c1C,-4,13,12*,-2,-1
O=C(NC[C@H]1[C@@H](c2ccccc2)[C@@H](CO)N1C(=O)C1CC1)NC1CCCC1,-5,x,-2,0,x
CNC(=O)C1(C)Cc2c(-c3ccc4c(c3)OCO4)ccnc2O1 (stereo not drawn),-1,-10,-3,0,2
COc1ccccc1S(=O)(=O)N(C)C[C@H]1Oc2cc(C#CCC(C)C)ccc2S(=O)(=O)N([C@@H](C)CO)C[C@H]1C,22,55*[16.7 µM],2,x,x

# High-throughput results (PubChem BioAssay)
